Many of the other results were omitted from the sample, so hits are more common in it than they were.
Tg IFNy HTS: T. gondii growth inhibition under IFN-gamma. Toxoplasma gondii growth in IFN-gamma-treated host cells; stronger effect = lower value. activity change, negative = inhibition, % (no concentration beside the values). 69,000 compounds, 3.8% hits. AID 1259416; in the data active = activity change below about -70%, passing the limit was not always enough;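 also: host cells are HeLa cells infected with Toxoplasma gondii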
Hits are given with their value.

Cc1ccc(S(=O)(=O)N(C)C[C@H]2OCCCC[C@H](C)Oc3ccc(NC(=O)c4ccncc4)cc3C(=O)N([C@@H](C)CO)C[C@H]2C)cc1 was read as Tg IFNy HTS inactive.
Screening Nc1ccccc1OCC1CCCCO1 (stereo not given) returned Tg IFNy HTS inactive.
Screening O=C(c1ccco1)N1CCCn2c(CN3CCCC3)nnc2C1 returned Tg IFNy HTS inactive.
Screening Cc1ccc(CN2CCC3(CC2)COCCN(c2ncccn2)C3)s1 returned Tg IFNy HTS inactive.
`Cn1cnc(S(=O)(=O)N2CCC3(CC2)Nc2ccc(Cl)cc2-n2cccc23)c1` gave Tg IFNy HTS inactive.
`CCC(=O)NCc1ccccc1-c1ccc2c(c1)OCCO2` gave Tg IFNy HTS inactive.
`O=C(NCCc1csc(-c2ccccc2)n1)c1cccs1` gave Tg IFNy HTS inactive.
`C[C@H](CO)N1C[C@H](C)[C@@H](CN(C)Cc2cccc3c2OCCCO3)OCc2cnnn2CCCC1=O` gave Tg IFNy HTS inactive.
Cc1cccc(C(=O)Nc2ccc(-c3nc(Cn4nc(C)c(C)c4C)c(C)o3)cc2)c1 was read as Tg IFNy HTS -91.
C=Cc1ccc(Cn2nc(-c3ccco3)c(-c3cc(C)no3)cc2=O)cc1 was read as Tg IFNy HTS inactive.
Cc1nc(C(=O)Nc2ccccc2Cl)cc2c1[nH]c1ccccc12 was read as Tg IFNy HTS -81.
`Cc1cc(F)cc(-c2c(-c3ccccc3)ncn2CCOCCO)c1` gave Tg IFNy HTS inactive.
`CCOc1ccc(OCCSc2nc3ccccc3[nH]2)cc1` gave Tg IFNy HTS inactive.
`COCCN(C)C(=O)c1ccc2nnc(C3CCN(Cc4ccccc4)C3)n2c1` (stereo not given) gave Tg IFNy HTS inactive.
Cc1ccc(NC(=O)CC(=O)N2CCN3CCCC3C2)c(C)c1 (stereo not given) was read as Tg IFNy HTS inactive.
`CCCCN(C1CCN(C(C)=O)CC1)S(=O)(=O)c1ccc2[nH]c(=O)ccc2c1` gave Tg IFNy HTS inactive.
For O=S(=O)(NCC1CCCO1)c1ccc(S(=O)(=O)n2cnc3ccccc32)cc1 (stereo not given) the results were Tg IFNy HTS inactive.
For Cc1nc(CCNC(=O)[C@H]2CCCN2S(=O)(=O)c2ccccc2)cs1 the results were Tg IFNy HTS inactive.
Screening c1ccc2c(c1)CCC(N1CCN(Cc3cc4n(n3)CCNC4)CC1)C2 (stereo not given) returned Tg IFNy HTS inactive.
C[C@H]1CN([C@@H](C)CO)C(=O)CCCn2nncc2CO[C@H]1CN(C)Cc1cccc(C(F)(F)F)c1 was read as Tg IFNy HTS -106.
Cc1c(C)c(C)c(CSCc2n[nH]c(=S)n2-c2ccc(F)cc2)c(C)c1C was read as Tg IFNy HTS -86.
COCCN1C[C@@H](C(=O)NCCc2cccs2)C[C@@H]2OCC[C@@H]21 was read as Tg IFNy HTS inactive.
Screening O=C(NCc1ccco1)C(Sc1ccccc1)c1ccccc1 (stereo not given) returned Tg IFNy HTS inactive.
`Cc1[nH]n2c(=O)cc(CSc3nnnn3-c3ccccc3)nc2c1-c1ccc(F)cc1` gave Tg IFNy HTS -93.
Screening CCOC(=O)c1nc(NCCc2cc(OC)ccc2OC)c2ccccc2n1 returned Tg IFNy HTS inactive.
CN1CCn2c(-c3ccccc3)cnc2C12CCN(S(=O)(=O)c1ccccc1)CC2 was read as Tg IFNy HTS -107.8.
`CCn1cc(C(CNC(=O)Nc2ccc(OC)cc2OC)c2cccnc2)c2ccccc21` (stereo not given) gave Tg IFNy HTS inactive.
For CCn1c(SCc2nc(-c3ccc(C)cc3)oc2C)nc2c(=O)[nH]cnc21 the results were Tg IFNy HTS inactive.
Screening C=CC(=O)Nc1ccc2ncnc(Nc3cccc(Br)c3)c2c1 returned Tg IFNy HTS inactive.
Screening Cc1cccc(Nc2nc(-c3nnc(-c4cccc(C)c4)o3)nc3ccccc23)c1 returned Tg IFNy HTS inactive.
`CN(C)CCN1C(=O)CCC12CCCN(C(=O)c1ccc[nH]1)CC2` (stereo not given) gave Tg IFNy HTS inactive.
CC/C(=C(\c1ccc(O)cc1)c1ccc(OCCN(C)C)cc1)c1ccccc1 was read as Tg IFNy HTS -98.
`NCCCCCCNS(=O)(=O)c1cccc2ccccc12` gave Tg IFNy HTS inactive.
O=c1[nH]nc(CCn2ccnc2-c2ccc(-c3ccccc3Cl)o2)[nH]1 was read as Tg IFNy HTS inactive.
CCC(C(=O)NCc1cccnc1)n1c2ccccc2c2cnn(C)c(=O)c21 (stereo not given) was read as Tg IFNy HTS inactive.
Screening CCc1cc(C(=O)Nc2nc3c(s2)CCCCCC3)n(C)n1 returned Tg IFNy HTS inactive.
CN(Cc1cc(-c2ccncc2)no1)Cc1ccc(C2CCCCO2)s1 (stereo not given) was read as Tg IFNy HTS inactive.
Screening Cc1cccc(CN2CC3(CCC2=O)CCN(C(=O)C2CC2)CC3)n1 returned Tg IFNy HTS inactive.
For CCN(Cc1nc(COC)no1)C(=O)c1ccccc1-c1ccccc1 the results were Tg IFNy HTS inactive.
COC(=O)c1c(NCc2ccco2)c2cccc(Cl)c2[nH]c1=O was read as Tg IFNy HTS inactive.
Screening COc1ccc(Nc2nnc(C)c3ccccc23)cc1C(=O)N1CCCCC1 returned Tg IFNy HTS inactive.
`NC(=O)Nc1cc(-c2cccc(F)c2)sc1C(=O)N[C@H]1CCCNC1` gave Tg IFNy HTS -84.
O=C(NCCc1csc(-c2ccccc2)n1)[C@H]1CSCN1S(=O)(=O)c1cccc(Cl)c1 was read as Tg IFNy HTS inactive.
`CC1CN(c2ncc(C(=O)OCc3ccccc3)c(C(F)(F)F)n2)CC(C)O1` (stereo not given) gave Tg IFNy HTS -116.
`Cc1ccc(Sc2cccc3nc(N)nc(N)c23)cc1` gave Tg IFNy HTS -108.
COc1ccc(-c2nc3ccc(C4=NNC(=O)CC4C)cc3[nH]2)cc1 (stereo not given) was read as Tg IFNy HTS inactive.
Clc1ccc(-n2ncc3c(NC4CCCCCCCCCCC4)ncnc32)cc1 was read as Tg IFNy HTS inactive.
For CCc1cnc(-c2c[nH]c3ccc(C)cc23)nc1 the results were Tg IFNy HTS inactive.
For CCOc1ccc2nc(SCC)[nH]c2c1 the results were Tg IFNy HTS inactive.
For COc1cc(N2CCC[C@@]3(C(=O)O)CN(C(C)=O)C[C@H]3C2)ncn1 the results were Tg IFNy HTS inactive.
`Cc1cc(C)n2nc(CC(=O)N[C@H](C)Cn3c(=O)oc4ccccc43)nc2n1` gave Tg IFNy HTS inactive.
`COc1cccc(NC(=O)c2c(O)c3ccccc3[nH]c2=O)c1` gave Tg IFNy HTS inactive.
For O=S(=O)(Nc1ccc(F)c(Cl)c1)c1ccccc1Oc1ccc(Cl)cc1Cl the results were Tg IFNy HTS inactive.
For O=C(c1ccc(F)cc1)N1C[C@H](OCc2cccnc2)[C@@H]2COC[C@@H]21 the results were Tg IFNy HTS inactive.
`CCN(C)c1ncnc2c1CCN(CC1CCOC1)CC2` (stereo not given) gave Tg IFNy HTS inactive.
For Cc1cccc(CN2CCc3onc(CO)c3C2)n1 the results were Tg IFNy HTS inactive.
Screening COc1cc(-c2cccc(-n3cccn3)c2)ccc1NC(C)=O returned Tg IFNy HTS inactive.
Oc1cc(-c2cccc(Cl)c2)cc2c1OCCN(Cc1cscn1)C2 was read as Tg IFNy HTS inactive.
`Cc1ccc(NC(=O)c2nnn(Cc3nc(-c4ccc(OC(C)C)cc4)oc3C)c2C)c(C)c1` gave Tg IFNy HTS -98.
CCOc1ccc(-c2nc(CN3CCN(C(=O)Nc4ccc(F)cc4)CC3)c(C)o2)cc1 was read as Tg IFNy HTS inactive.
For COC(=O)C1=C(C)NC(C)=C([N+](=O)[O-])[C@H]1c1ccccc1C(F)(F)F the results were Tg IFNy HTS inactive.
